Hits are enriched below; roughly 1.1% of the tested compounds scored in any of these assays.
HTR5A ag – activates human HTR5A in OPRM1-OPRD1 agonist counter-screen. HTR5A agonist assay, luminescence, cell-based. activation, % at 9.3 µM. 0.61% of 340,000 active. AID 504692. P47898; in the data active = activation mostly above about 9.5%, no sharp cut-off; inactive = mostly below about 7.6%;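 also: 0% = cells with vehicle only and 100% = reference agonist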
MOR-DOR inv ag-1 – mu-delta opioid heterodimer inverse agonism | P35372+P41143 | cell-based MOR-DOR heterodimer luminescence | inhibition, % at 9.3 µM | 0.21% of 340,000 active | AID 504357; in the data active = inhibition above about 22%, passing the limit was not always enough;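 also: 0% = cells with DMSO and 100% = wells without cells with DMSO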
Target sequence (P35372 whole entry, looked up): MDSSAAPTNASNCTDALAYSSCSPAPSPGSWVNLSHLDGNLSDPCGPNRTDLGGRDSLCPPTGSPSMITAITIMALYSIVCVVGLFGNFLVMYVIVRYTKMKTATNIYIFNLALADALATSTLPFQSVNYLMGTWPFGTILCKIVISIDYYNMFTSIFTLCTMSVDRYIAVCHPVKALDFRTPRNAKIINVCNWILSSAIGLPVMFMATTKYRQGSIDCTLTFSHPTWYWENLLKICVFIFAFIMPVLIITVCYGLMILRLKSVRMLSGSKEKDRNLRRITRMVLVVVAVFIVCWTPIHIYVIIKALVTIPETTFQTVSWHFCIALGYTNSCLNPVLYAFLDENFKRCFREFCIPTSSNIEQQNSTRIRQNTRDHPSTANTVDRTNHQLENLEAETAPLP
Target sequence (P41143 whole entry, looked up): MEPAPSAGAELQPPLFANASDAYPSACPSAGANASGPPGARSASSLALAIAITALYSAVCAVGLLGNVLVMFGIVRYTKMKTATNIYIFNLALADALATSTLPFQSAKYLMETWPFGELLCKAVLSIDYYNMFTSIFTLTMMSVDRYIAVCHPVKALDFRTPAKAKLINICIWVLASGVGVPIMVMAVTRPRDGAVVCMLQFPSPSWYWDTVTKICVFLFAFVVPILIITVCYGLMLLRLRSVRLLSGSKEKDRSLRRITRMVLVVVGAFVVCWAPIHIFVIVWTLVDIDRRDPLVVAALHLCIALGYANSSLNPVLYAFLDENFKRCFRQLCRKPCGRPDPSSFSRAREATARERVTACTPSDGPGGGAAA
HTR5A inv ctr – HTR5A inverse agonism, opioid heterodimer counter-screen; P47898; HTR5A cell line, luminescence; inhibition, % at 9.3 µM; 0.083% of 340,000 active; AID 504634; in the data active = inhibition mostly above about 23%, no sharp cut-off; inactive = mostly below about 18%;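 also: 0% = cells with DMSO and 100% = no-cell wells with DMSO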
OPRM1-OPRD1 ag – agonists of human mu-delta opioid receptor heterodimerization. cells, OPRM1-OPRD1 heterodimerization, luminescence. activation, % at 9.3 µM. P35372+P41143. 0.3% of 340,000 active; in the data active = activation above about 18%;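 also: 0% = vehicle-treated cells and 100% = reference agonist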
MOR-DOR ag conf – OPRM1-OPRD1 heterodimer agonism, confirmation; shares compounds with OPRM1-OPRD1 ag; cells, MOR-DOR heterodimerization, luminescence complementation; activation, % at 9.3 µM; 45% of 830 active; AID 504904; in the data active = activation above about 18%;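 also: 0% = vehicle-treated cells and 100% = reference agonist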
HTR5A ag counter – HTR5A agonism, opioid heterodimer counter-screen | HTR5A agonist counterscreen, cell luminescence | AID 504905 | activation, % at 9.3 µM | shares compounds with OPRM1-OPRD1 ag | 8% of 830 active; in the data active = activation above about 17%;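 also: 0% = vehicle-treated cells and 100% = reference agonist response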
MOR-DOR inv conf – OPRM1-OPRD1 heterodimer inverse agonism, confirmation; cells expressing OPRM1/OPRD1 heterodimer, luminescence; 20% of 580 active; AID 504900; shares compounds with MOR-DOR inv ag-1; inhibition, % at 9.3 µM; in the data active = inhibition above about 32%;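 also: 0% = cells with DMSO and 100% = wells lacking cells with DMSO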
HTR5A inv ctr2 – counter-screen for OPRM1-OPRD1 inverse agonists: human HTR5A inverse agonism | shares compounds with MOR-DOR inv ag-1 | inhibition, % at 9.3 µM | HTR5A-expressing cells, luminescence | 580 tested, under 10 active;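 also: 0% = cells with DMSO and 100% = no-cell wells with DMSO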
MOR-DOR inv ag-2 – opioid heterodimer inverse agonism, HTR5A counter-screen; shares compounds with HTR5A inv ctr; U2OS counter-screen cells, complementation luminescence; inhibition, % at 9.3 µM; 190 tested, under 10 active;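 also: 0% = cells with DMSO and 100% = wells without cells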
HTR5A inv confrm – confirmation of human HTR5A inverse agonists; inhibition, % at 9.3 µM; 190 tested, under 10 active; HTR5A-expressing cells, inverse agonism, luminescence; shares compounds with HTR5A inv ctr;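 also: 0% = cells with DMSO and 100% = no cells with DMSO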
* marks the source's active call; other numbers are inactive results. Unless noted, no rule for the calls is given here.

How did CC(=O)/C=C1/C(=O)Nc2ccccc21 do in these assays?
HTR5A ag: -2; MOR-DOR inv ag-1: 74*; HTR5A inv ctr: 5; OPRM1-OPRD1 ag: -14; MOR-DOR inv conf: 71*; HTR5A inv ctr2: 2

How did CCOC(=O)C1(CCOc2ccccc2)CCN(Cc2cccc3c2OCO3)CC1 do in these assays?
HTR5A ag: -3; MOR-DOR inv ag-1: -93; HTR5A inv ctr: 8; OPRM1-OPRD1 ag: 18*; MOR-DOR ag conf: 14; HTR5A ag counter: 6

What do the screens show for `CCOC(=O)c1ccc(N=c2sc(C(=O)OC)cc(=O)n2CCCN2CCOCC2)cc1`?
HTR5A ag: 11; MOR-DOR inv ag-1: 0; HTR5A inv ctr: -2; OPRM1-OPRD1 ag: 0

What do the screens show for `O=c1[nH]cnc2sc3c(c12)CCCC3`?
HTR5A ag: 6; MOR-DOR inv ag-1: 0; HTR5A inv ctr: -16; OPRM1-OPRD1 ag: 0

How did O=c1c2c(n3nnnc3n1-c1ccccc1)-c1ccccc1CC21CCCC1 do in these assays?
HTR5A ag: 10; MOR-DOR inv ag-1: -1; HTR5A inv ctr: -16; OPRM1-OPRD1 ag: 0

Results for c1ccc2oc(-c3csc(NCC4CCCO4)n3)cc2c1 (stereo not drawn) ?
HTR5A ag: -5; MOR-DOR inv ag-1: 12; HTR5A inv ctr: 14; OPRM1-OPRD1 ag: -3

How did COc1cc(/C=C2/SC(=S)N(c3c(C)n(C)n(-c4ccccc4)c3=O)C2=O)ccc1O do in these assays?
HTR5A ag: -12; MOR-DOR inv ag-1: 33; HTR5A inv ctr: 28*; OPRM1-OPRD1 ag: -7; MOR-DOR inv ag-2: -4; HTR5A inv confrm: 6

Results for Cc1cc(C)c(C)c(S(=O)(=O)N2CCC(C(=O)NNC(=O)c3ccccc3O)CC2)c1C ?
HTR5A ag: 3; MOR-DOR inv ag-1: 2; HTR5A inv ctr: 4; OPRM1-OPRD1 ag: 0

Results for COc1ccc(-c2cccc3c2NC(=O)C3=O)cc1OC ?
HTR5A ag: -3; MOR-DOR inv ag-1: 64*; HTR5A inv ctr: 8; OPRM1-OPRD1 ag: -11; MOR-DOR inv conf: 42*; HTR5A inv ctr2: 16

How did Cc1ccccc1C(=O)c1cccn1CC(=O)NCc1ccccc1 do in these assays?
HTR5A ag: -2; MOR-DOR inv ag-1: 6; HTR5A inv ctr: 6; OPRM1-OPRD1 ag: -1

What do the screens show for `Cc1ccc(/C=N/Nc2ccnc3cc(Cl)ccc23)c(C)c1`?
HTR5A ag: -2; MOR-DOR inv ag-1: -129; HTR5A inv ctr: 6; OPRM1-OPRD1 ag: 18

How did Cc1ccc(OCC(=O)OCC(=O)c2cccc([N+](=O)[O-])c2)cc1C do in these assays?
HTR5A ag: -5; MOR-DOR inv ag-1: 44*; HTR5A inv ctr: 19; OPRM1-OPRD1 ag: -8; MOR-DOR inv conf: -26; HTR5A inv ctr2: 4

Results for O=C(CN1CCN(S(=O)(=O)c2ccc(Cl)cc2)CC1)NC1CCCC1 ?
HTR5A ag: 0; MOR-DOR inv ag-1: 3; HTR5A inv ctr: 0; OPRM1-OPRD1 ag: -1

What do the screens show for `COc1cc(/C=C2\SC(=S)N(NC(=O)c3ccccc3OC)C2=O)ccc1O`?
HTR5A ag: -9; MOR-DOR inv ag-1: 28; HTR5A inv ctr: 33*; OPRM1-OPRD1 ag: -6; MOR-DOR inv ag-2: -14; HTR5A inv confrm: 32

How did Cc1ccc(S(=O)(=O)NNc2nnc(C)c(=O)[nH]2)cc1 do in these assays?
HTR5A ag: 4; MOR-DOR inv ag-1: 6; HTR5A inv ctr: -5; OPRM1-OPRD1 ag: -1

What do the screens show for `CC1=C(C)/C(=N\OS(=O)(=O)c2ccc(C)cc2)C=CC1=O`?
HTR5A ag: 2; MOR-DOR inv ag-1: -262; HTR5A inv ctr: -7; OPRM1-OPRD1 ag: 50*; MOR-DOR ag conf: 0; HTR5A ag counter: 54*

What do the screens show for `O=C1NC(=S)S/C1=C\c1cc(Cl)cc(Cl)c1O`?
HTR5A ag: 0; MOR-DOR inv ag-1: 35*; HTR5A inv ctr: -2; OPRM1-OPRD1 ag: -7; MOR-DOR inv conf: -59; HTR5A inv ctr2: -13

What do the screens show for `Cc1cccc(N2C(=O)NC3(CCCCC3)C2=O)c1`?
HTR5A ag: 1; MOR-DOR inv ag-1: 8; HTR5A inv ctr: -2; OPRM1-OPRD1 ag: -1

What do the screens show for `COc1ccc(Cl)cc1NS(=O)(=O)c1cccc(C(=O)NC2CCN(Cc3ccccc3)CC2)c1`?
HTR5A ag: 0; MOR-DOR inv ag-1: -76; HTR5A inv ctr: 1; OPRM1-OPRD1 ag: 18*; MOR-DOR ag conf: 26*; HTR5A ag counter: 1

How did COc1ccc(-c2noc(CCC(=O)Nc3cccnc3)n2)cc1OC do in these assays?
HTR5A ag: 2; MOR-DOR inv ag-1: 15; HTR5A inv ctr: 4; OPRM1-OPRD1 ag: -4

What do the screens show for `CCC(=O)NNc1ncnc2c1cnn2C`?
HTR5A ag: 1; MOR-DOR inv ag-1: 4; HTR5A inv ctr: 11; OPRM1-OPRD1 ag: -1

What do the screens show for `COC(=O)c1cc(OC)c(OC)cc1NC(=O)c1ccco1`?
HTR5A ag: -1; MOR-DOR inv ag-1: 9; HTR5A inv ctr: 2; OPRM1-OPRD1 ag: -2

What do the screens show for `C/C(=N\Nc1nc(N2CCOCC2)nc(N2CCOCC2)n1)c1cccs1`?
HTR5A ag: -8; MOR-DOR inv ag-1: 18; HTR5A inv ctr: 23*; OPRM1-OPRD1 ag: -3; MOR-DOR inv ag-2: -17; HTR5A inv confrm: -7

How did CCN(CC)CCN(C(=O)c1ccc(N2C(=O)CCC2=O)cc1)c1nc2cc3c(cc2s1)OCCO3 do in these assays?
HTR5A ag: 2; MOR-DOR inv ag-1: 0; HTR5A inv ctr: -6; OPRM1-OPRD1 ag: 0

What do the screens show for `CC1(C)CC(=O)CC(C2(O)C(=O)N(Cc3ccccc3)c3ccccc32)O1` (stereo not drawn)?
HTR5A ag: -6; MOR-DOR inv ag-1: 34*; HTR5A inv ctr: 16; OPRM1-OPRD1 ag: -6; MOR-DOR inv conf: 20; HTR5A inv ctr2: 9

What do the screens show for `CCN(CC)c1ccc(C(=C2C=CC(=[N+](CC)CC)C=C2)c2ccc(N(CC)CC)cc2)cc1`?
HTR5A ag: -20; MOR-DOR inv ag-1: -431; HTR5A inv ctr: 50*; OPRM1-OPRD1 ag: 108*; MOR-DOR ag conf: 4; HTR5A ag counter: 33*; MOR-DOR inv ag-2: -58; HTR5A inv confrm: -122

How did O=[N+]([O-])c1ccc(/C=N/Nc2ccc3ccccc3c2)o1 do in these assays?
HTR5A ag: -11; MOR-DOR inv ag-1: -51; HTR5A inv ctr: 28*; OPRM1-OPRD1 ag: 7; MOR-DOR inv ag-2: -71; HTR5A inv confrm: 18
